Calls of active or inactive are those of the source. Rule for the calls: active = hit-call score of the fitted dose curve at least 0.9, where 1 is the maximum; inactive = score below 0.9.
Tests used:
Conditions in all cases: actives raise or lower the signal
[1] = CEETOX_H295R_DOC: CeeTox H295R High-throughput Steroidogenesis Assay for DOC (AID 2283439)
Procedure, shortened: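 Human adrenocortical H295R cells, passages up to 10, received 10 uM forskolin for 48 h before chemical addition. After another 48 h exposure in 0.1% DMSO, secreted DOC was measured by LC-MS/MS, with gain or loss fitted against DMSO controls.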

[2] = CEETOX_H295R_ESTRADIOL: CeeTox H295R High-throughput Steroidogenesis Assay for Estradiol (AID 2283440);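 note: estradiol secreted into medium quantified by LC-MS/MS after dansyl derivatisation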
Procedure, shortened: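 Following OECD 456 with minor changes, H295R cells received 10 uM forskolin for 48 h and then test chemical for 48 h. Hormone output was read by HPLC-MS/MS, with cytotoxic concentrations diluted until MTT viability reached ≥70%.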

[3] = CEETOX_H295R_ESTRONE: CeeTox H295R High-throughput Steroidogenesis Assay for Estrone (AID 2283441);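 note: estrone secreted into medium measured by LC-MS/MS after dansyl derivatization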
Procedure, shortened: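 Forskolin-stimulated H295R cells are treated 48 h with chemical, and estrone in the medium is measured by LC-MS/MS. Activity is fitted in both directions relative to DMSO controls, with chemicals diluted until MTT viability reaches at least 70%.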

[4] = CEETOX_H295R_PROG: CeeTox H295R High-throughput Steroidogenesis Assay for Progesterone (PROG) (AID 2283442)
Procedure, shortened: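 Adrenal H295R line, forskolin-stimulated (10 uM, 48 h) before dosing. 48 h exposure, 0.1% DMSO vehicle. Secreted progesterone by reverse-phase HPLC with ESI+ MS/MS quantification; DMSO-normalised bidirectional curve fit.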

[5] = CEETOX_H295R_TESTO: CeeTox H295R High-throughput Steroidogenesis Assay for Testosterone (TESTO) (AID 2283457)
Procedure, shortened: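 Testosterone synthesis is assessed in human adrenocortical H295R cells after 48 h of chemical exposure, using HPLC-MS/MS of extracted medium. Activity is fitted in both directions against DMSO control.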

| SMILES | outcome [1] | outcome [2] | outcome [3] | outcome [4] | outcome [5] |
| --- | --- | --- | --- | --- | --- |
| CC(C)(C)CC(C)(C)c1ccc(OCCOCC[N+](C)(C)Cc2ccccc2)cc1 | inactive | inactive | inactive | inactive | – |
| CC(C)Nc1nc(N)nc(Cl)n1 | inactive | – | – | inactive | – |
| CCC(C)c1cc([N+](=O)[O-])cc([N+](=O)[O-])c1OC(=O)OC(C)C (stereo unspecified) | inactive | – | – | inactive | inactive |
| CCc1cc(C(C)(C)C)c(O)c(C(C)(C)C)c1 | inactive | – | – | inactive | – |

— PubChem BioAssay (EPA / NIEHS)
